Reference: PubChem BioAssay AID602192 (The Scripps Research Institute Molecular Screening Center, 2012)
Out of some 2,400 compounds screened, about 750 (31%) were called active. A selection follows. Values without a mark were called inactive.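 Rule for the calls: active = mean activation across replicates above the hit cutoff set in the earlier primary screen (cut at about 8% in these data); inactive = the rest.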

target: Melanocortin receptor 4 (Homo sapiens) (UniProt P32245); assay: MC4R beta-arrestin agonists, retest, confirmation, cell-based, luminescence, U2OS (AID 602192); settings: U2OS MC4R beta-arrestin recruitment, at 8.9 µM, active compounds read high, scaled DMSO 0%, Melanotan II 100%
Sequence (P32245 whole entry, looked up): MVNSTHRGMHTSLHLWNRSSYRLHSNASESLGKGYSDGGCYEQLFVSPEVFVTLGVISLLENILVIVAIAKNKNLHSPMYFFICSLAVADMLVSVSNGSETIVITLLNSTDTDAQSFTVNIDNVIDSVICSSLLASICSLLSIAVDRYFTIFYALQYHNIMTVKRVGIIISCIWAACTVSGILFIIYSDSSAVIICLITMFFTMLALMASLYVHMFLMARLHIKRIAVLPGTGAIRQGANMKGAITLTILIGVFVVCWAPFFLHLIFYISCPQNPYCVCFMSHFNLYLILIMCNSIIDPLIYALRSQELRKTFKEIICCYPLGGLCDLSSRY

Going from `O=C(OC12CC3CC(CC(C3)C1)C2)c1ccc(NCc2cc(O)ccc2O)cc1` to `Cc1ccc([C@H]2C[C@H](O)[C@@H](n3cc(COC(=O)c4ccccc4)nn3)CN2C(=O)C2CCCCC2)cc1`, the activation falls from 5.55% to 1.84%.

First: COc1cc(NC(=O)c2cncc(-c3ccc(C#N)cc3)c2)cc(C(=O)Nc2cccc(C(F)(F)F)c2)c1
Second: Cc1ccc2nc(-c3ccncc3)cc(C(=O)Nc3ccc(OC(F)F)cc3)c2c1
The activation of the first is higher: 2.95% for the first, 1.63% for the second.

First: COc1ccc(Cc2nnc(NC(=O)c3ccc(OC)cc3OC)s2)cc1
Second: COc1ccc(Nc2ncnc3sc(-c4ccccc4)cc23)c(OC)c1
The activation of the first is lower: -0.87% for the first, 5.2% for the second.

First: O=C(NC1CCCCCC1)c1cccnc1Sc1ccc(Cl)cc1
Second: CSc1ccc(/C=N\NC(=O)COc2ccc(Cl)cc2Br)cc1
The activation of the first is lower: 0.48% for the first, 4.69% for the second.

Going from `COc1ccc(C)c(Cn2c(-c3nonc3N)nc3ccccc32)c1` to `CCCCNc1c(-c2cccc(Sc3ccc(OC)cc3)c2)nc2ccccn12`, the activation rises from -0.25% to 5.36%.

First: CCc1ccc2c(c1)cc(CN(C(=S)Nc1ccccc1Cl)C1CC1)c1nnnn12
Second: O=C(OCc1cn(-c2ccc(Cl)c(Cl)c2)nn1)c1ccccc1Cl
The activation of the first is higher: 0.41% for the first, -2.69% for the second.

First: Cc1c(-c2ccccc2)n[nH]c1C(=O)N=Nc1c(O)[nH]c2ccccc12
Second: CCOC(=O)c1[nH]c2c(c1-c1ccccc1)C(=O)CC(c1ccc(Cl)cc1)C2 (centres undefined)
The activation of the first is higher: 3.31% for the first, 2.82% for the second.

Going from `Cc1ccsc1/C=N/Nc1ccc(Cl)nn1` to `CCOC(=O)c1c(-c2ccc(C)cc2C)csc1NC(=O)CSc1nnnn1C`, the activation falls from 2.12% to -1.45%.

Compared with `COc1cc(/C=C(\C#N)C(=O)Nc2ccc3ccccc3c2)c([N+](=O)[O-])cc1OC`, `Cc1cc(/C=C(/C#N)C(=O)Nc2ccc(Cl)cc2)c(C)n1-c1cccnc1` is lower in activation: 5.51% for the first, 0.76% for the second.

Compared with `Cn1c(=S)sc2ccc3ccccc3c21`, `Clc1ccccc1Nc1nc(NCc2cccs2)nc2ccsc12` is lower in activation: 2.83% for the first, 2.53% for the second.

Going from `C=CCn1c(SCC(=O)c2ccc(Br)cc2)nnc1C(C)NC(=O)Cc1ccc(OC)cc1` (centres undefined) to `COc1cccc(CNC(=O)c2nnn(CC(=O)Nc3cc(Cl)ccc3C)c2N)c1`, the activation falls from 3.84% to 2.75%.

Going from `COC(=O)c1nc2n(n1)C(c1ccc([N+](=O)[O-])cc1)C(C(=O)Nc1ccc(Cl)cc1)=C(C)N2` (centres undefined) to `CCN(CC)C(=O)Oc1ccc(Br)cc1C(=O)Nc1ccc(F)c(Cl)c1`, the activation rises from -3.03% to -3.02%.

Going from `Cc1ccc(-n2nc3cc(Cl)c(NC(=O)c4ccco4)cc3n2)cc1` to `O=C(c1cc(-c2cccc(O)c2)on1)N1CCc2ccccc2C1`, the activation falls from 0.27% to -1.12%.

First: COc1ccc(S(=O)(=O)N2CCC(C(=O)OCC(=O)c3ccccc3)CC2)cc1[N+](=O)[O-]
Second: O=C(Cn1cnc2c(nnn2-c2ccccc2)c1=O)N1CCC(Cc2ccccc2)CC1
The activation of the first is higher: 5.6% for the first, 5% for the second.

First: Cc1cc(C)cc(C(=O)OCC(=O)NCCNC(=O)COC(=O)c2cc(C)cc(C)c2)c1
Second: COc1ccc(Nc2oc(-c3ccccc3Cl)nc2C#N)cc1
The activation of the first is lower: 0.95% for the first, 6.82% for the second.

In the case of `O=C(Nc1sc2c(c1-c1nc3ccccc3[nH]1)CCCC2)C1CC1`, the activation is reported as 6.22%.

With `Cc1ccccc1NC(=O)c1ccc(COc2ccc3c(C)cc(=O)oc3c2)cc1` the activation was 28.2% (active).
`COc1ccc(C(N)c2csc(NC(=O)Nc3cccc(C(F)(F)F)c3)n2)cc1` (centres undefined) was tested, and the activation was 11.5% (active).
In the case of `COc1ccc(CC(N)c2csc(NC(=O)NC(c3ccccc3)c3ccccc3)n2)cc1` (centres undefined), the activation is reported as 17.4% (active).
In the case of `CCOC(=O)c1c(-c2ccccc2)oc2cc(Br)c(O)c(C=O)c12`, the activation is reported as 12.2% (active).
In the case of `COc1ccc(-c2cc(NC=O)c3ncc(-c4ccccc4)n3c2)cc1OC`, the activation is reported as 17.6% (active).
`CC(=O)c1cccc(-c2cnc3c(NC=O)cc(-c4ccc(N(C)C)cc4)cn23)c1` was tested, and the activation was 17.7% (active).
With `CN(C)CCNC(=O)c1cccc(-c2cnc3c(NC=O)cc(-c4cccc(C(F)(F)F)c4)cn23)c1` the activation was 20.8% (active).
For `CN(C)C(=O)c1cccc(-c2cnc3c(NC=O)cc(-c4ccc(F)cc4)cn23)c1`, the activation was 9.94% (active).
With `O=C(COC(=O)c1cccc(Br)c1)Nc1cccc2c1C(=O)c1ccccc1C2=O` the activation was 8.85% (active).
For `O=C(CSc1ccccc1)Nc1nnc(/C=C/c2ccccc2)s1`, the activation was 32.6% (active).
`COc1ccc2sc(-c3ccc(S(C)(=O)=O)cc3)c(C#Cc3cncn3C)c2c1` was tested, and the activation was 27.1% (active).
For `CCN(CC)S(=O)(=O)c1ccc(C)c(NC(=O)COc2ccc(Br)cc2Cl)c1`, the activation was 12.9% (active).
For `COCCNc1nc(Nc2ccccc2Cl)c2sc(-c3ccccc3)cc2n1`, the activation was 11.8% (active).
